Where a name gives a salt, the structure may show the parent alone.
test system: Saccharomyces cerevisiae BY4741 SeMeCo community; experiment: z-score of subpopulation abundance vs DMSO median, subpopulation auxotrophic for U; higher = larger share of this subpopulation than in DMSO controls; conditions: 10 µM; 24 h; SM minimal medium; subpopulation (auxotrophy): U
In short: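 A community of Saccharomyces cerevisiae BY4741 was built from four plasmids that each restored one auxotrophy and encoded a distinct fluorescent protein. Pre-grown overnight to OD600 1.0 and diluted to 0.3, it was dispensed at 70 µl into 384-well plates acoustically predosed with library drugs for a final 10 µM, and grown 24 h in minimal SM medium. Cells were then paraformaldehyde-fixed and imaged by automated confocal microscopy. Thresholds and autofluorescence correction came from single-auxotroph fluorescent strains, and each subpopulation's abundance was scored as a z-score relative to the vehicle-well median.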

Row | SMILES | z-score of subpopulation abundance
1 | C=C[C@]1(C)C[C@@H](OC(=O)CSC(C)(C)CNC(=O)[C@H](N)C(C)C)[C@]2(C)[C@H](C)CC[C@]3(CCC(=O)[C@H]32)[C@@H](C)[C@@H]1O [Valnemulin HCl] | 0.15
2 | C[N+]1(C)CCC(=C(c2ccccc2)c2ccccc2)CC1 [Diphemanil Methylsulfate] | 0
3 | CC[C@H]1OC(=O)[C@H](C)[C@@H](O[C@H]2C[C@@](C)(OC)[C@@H](O)[C@H](C)O2)[C@H](C)[C@@H](O[C@@H]2O[C@H](C)C[C@H](N(C)C)[C@H]2O)[C@](C)(O)C[C@@H](C)/C(=N\OCOCCOC)[C@H](C)[C@@H](O)[C@]1(C)O [Roxithromycin] | 0.31
4 | NCc1ccccc1CC(=O)N[C@@H]1C(=O)N2C(C(=O)O)=C(CSc3nnnn3CC(=O)O)CS[C@H]12 [Ceforanide] | -0.98
5 | C#C[C@]1(O)CC[C@H]2[C@@H]3CCC4=Cc5oncc5C[C@]4(C)[C@H]3CC[C@@]21C [Danazol] | 0.53
6 | Cc1c(OCC(F)(F)F)ccnc1C[S+]([O-])c1nc2ccccc2[nH]1 (stereo unspecified) [Lansoprazole] | -0.71
7 | CC(C(O)c1ccc(O)cc1)N1CCC(Cc2ccccc2)CC1 (stereo unspecified) [Ifenprodil Tartrate] | 0.69
8 | Cc1ncc([N+](=O)[O-])n1C [Dimetridazole] | -0.07
9 | CC(=O)OCC[N+](C)(C)C [Acetylcholine iodide] | 0.13
10 | CC(=O)N1CCN(c2ccc(OCC3COC(Cn4ccnc4)(c4ccc(Cl)cc4Cl)O3)cc2)CC1 (stereo unspecified) [Ketoconazole] | -0.47
11 | CN1C2CCCC1CC(NC(=O)c1nn(C)c3ccccc13)C2 (stereo unspecified) [Granisetron HCl] | -1.1
12 | NC(=O)OCC(COC(N)=O)c1ccccc1 [Felbamate] | -0.1
13 | CCCN(CCC)CCc1cccc2c1CC(=O)N2 [Ropinirole HCl] | 0.26
14 | CC(=O)NO [Acetohydroxamic acid] | -0.68
15 | COc1ccc2c3c1O[C@H]1C[C@@H](O)C=C[C@@]31CCN(C)C2 [Galanthamine HBr] | 0.01
16 | CCN(CC)CC#CCOC(=O)C(O)(c1ccccc1)C1CCCCC1 (stereo unspecified) [Oxybutynin chloride] | -0.51

Row | SMILES | z-score of subpopulation abundance
17 | O=C1CC2(CCCC2)CC(=O)N1CCCCN1CCN(c2ncccn2)CC1 [Buspirone HCl] | 0.5
18 | Cc1ccc(-c2cc(C(F)(F)F)nn2-c2ccc(S(N)(=O)=O)cc2)cc1 [Celecoxib] | -0.79
19 | Cc1cccc(N(C)C(=S)Oc2ccc3ccccc3c2)c1 [Tolnaftate] | -0.32
20 | CC(C)Cc1ccc(C(C)C(=O)O)cc1 (stereo unspecified) [Ibuprofen Lysine] | -3.65
21 | O=C(Nc1cc(Cl)cc(Cl)c1O)c1c(O)c(Cl)cc(Cl)c1Cl [Oxyclozanide] | -0.91
22 | O=C(O)CCc1nc(-c2ccccc2)c(-c2ccccc2)o1 [Oxaprozin] | -1.97
23 | CC[C@H]1OC(=O)[C@H](C)[C@@H](O[C@H]2C[C@@](C)(OC)[C@@H](O)[C@H](C)O2)[C@H](C)[C@@H](O[C@@H]2O[C@H](C)C[C@H](N(C)C)[C@H]2O)[C@](C)(O)C[C@@H](C)C(=O)[C@H](C)[C@H]2OC(=O)O[C@@]21C [Erythromycin Cyclocarbonate] | 0.09
24 | CC(Cc1ccc(O)c(O)c1)C(C)Cc1ccc(O)c(O)c1 (stereo unspecified) [Nordihydroguaiaretic acid (NDGA)] | -0.02
25 | CCOc1cc(N)c(Cl)cc1C(=O)NCC1CN(Cc2ccc(F)cc2)CCO1 (stereo unspecified) [Mosapride] | -0.39
26 | C/C(=C\C(=O)OCCCCCCCCC(=O)O)C[C@@H]1OC[C@H](C[C@@H]2O[C@H]2[C@@H](C)[C@H](C)O)[C@@H](O)[C@H]1O [Mupirocin calcium] | 1.26
27 | Cc1cc(C)nc(NS(=O)(=O)c2ccc(N)cc2)n1 [Sulfamethazine Sodium Salt] | -0.43
28 | CCN(CC)CCNC(=O)c1cc(Cl)c(N)cc1OC [Metoclopramide] | 1.49
29 | O=C1[C@H]2CCCC[C@H]2C(=O)N1CCCCN1CCN(c2nsc3ccccc23)CC1 [Perospirone hydrochloride] | 0.1
30 | CC1=C(C(=O)OCCN(Cc2ccccc2)c2ccccc2)C(c2cccc([N+](=O)[O-])c2)C(P2(=O)OCC(C)(C)CO2)=C(C)N1 (stereo unspecified) [Efonidipine] | 0.34
31 | CS(=O)(=O)c1ccc([C@@H](O)[C@@H](CF)NC(=O)C(Cl)Cl)cc1 [Florfenicol] | 0.29

Source: the supplement of paper PMC8975748
